Screens from PubChem.
KCNQ2 block: inhibitors of rat KCNQ2 potassium channel; CHO-K1 KCNQ2, FluxOR thallium flux, 20 min; hits give low values; AID 2156; hit rate 1.1% among 310,000; B-score at 10 µM; O88943;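 active = fluorescence ratio B-score at most minus 3 library SDs, with starting brightness B-score within 2 library SDs, cut at about -5.5 in these data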
KCNQ2 enhance: KCNQ2 (rat) channel potentiation. O88943. CHO-K1 KCNQ2, FluxOR thallium flux fluorescence; hits give high values. B-score at 10 µM. hit rate 0.54% among 310,000. AID 2239;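 active = fluorescence ratio B-score at least 3 SD of library B-scores, with initial fluorescence B-score within 3 of them, cut at about 5.3 in these data; same plate scores as AID 2156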;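 also: B-score of peak minus minimum over baseline fluorescence ratio after K+ and Tl+ stimulus; positive B-score means potentiation of KCNQ2 with more thallium influx and brighter signal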
Kir21 conf inh: confirmation of mouse Kir2.1 potassium channel inhibitors; shares compounds with KCNQ2 enhance; hit rate 41% among 2,300; Tl flux remaining, % of negative control (hits give low values), % at 10 µM; Kir2.1-expressing cells, FluxOR thallium flux fluorescence; hits give low values; AID 2032;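 active = Primary-screen hit whose thallium flux fell at least 3 control SD below untreated wells in both duplicates, with normal baseline fluorescence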;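 also: 0% = blank wells without stimulus and 100% = stimulated no-compound controls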
Target sequence (P35561 whole entry, looked up): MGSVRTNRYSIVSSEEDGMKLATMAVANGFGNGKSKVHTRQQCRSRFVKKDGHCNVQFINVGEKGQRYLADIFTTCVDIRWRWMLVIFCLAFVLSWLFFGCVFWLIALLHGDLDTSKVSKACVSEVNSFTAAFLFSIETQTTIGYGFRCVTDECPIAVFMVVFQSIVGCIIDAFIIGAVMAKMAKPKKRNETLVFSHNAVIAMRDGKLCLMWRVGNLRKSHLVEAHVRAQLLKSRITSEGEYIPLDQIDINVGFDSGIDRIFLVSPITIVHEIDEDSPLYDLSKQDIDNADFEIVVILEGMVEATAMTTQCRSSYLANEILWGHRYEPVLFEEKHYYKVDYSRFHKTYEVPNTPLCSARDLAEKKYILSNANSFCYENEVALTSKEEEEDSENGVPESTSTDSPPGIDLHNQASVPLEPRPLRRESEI
HEK293 ctr: parental HEK293 activity in Kir2.1 inhibitor counter-screen. shares compounds with KCNQ2 enhance. parental HEK293 cells, FluxOR thallium flux fluorescence; 0% = unstimulated blank wells. FluxOR signal as % of negative control (100 = no effect), % at 10 µM. hit rate 19% among 2,300;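 active = dye signal at least 3 control SD above or below untreated wells in both duplicates, raw fluorescence within 3, either direction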;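 also: percent is based on the flux ratio of peak minus minimum fluorescence over baseline F0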
CHO-K1 Tl ctr: parental CHO-K1 activity in KCNQ2 potentiator counter-screen. shares compounds with KCNQ2 enhance. parental CHO-K1 cells, FluxOR thallium flux fluorescence; zero = vehicle mean+3SD, 100% = vehicle-minus-blank window. activity increase over 3SD of controls, % at 10 µM. hit rate 43% among 1,200. AID 2282;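 active = signal rise of at least 3 SD above the untreated control mean, in both duplicate wells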;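 also: counter screen of KCNQ2 potentiator hits so any rise reflects channel-independent effects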
KCNQ1 pot spec: human KCNQ1 counter-target activity of KCNQ2 potentiators; shares compounds with KCNQ2 enhance; CHO KCNQ1 stable, FluxOR thallium flux fluorescence; beyond 3SD, as % of vehicle-control signal; activation over 3SD threshold, % at 10 µM; hit rate 28% among 1,200; AID 2283;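 active = fluorescence ratio rise of at least 3 SD of vehicle wells above their mean, in both replicate wells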;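 also: 0% = vehicle mean plus 3 SD and 100% = vehicle minus unstimulated blank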
KCNQ2 pot conf: confirmation of rat KCNQ2 potassium channel potentiators. shares compounds with KCNQ2 enhance. CHO-KCNQ2 cells, FluxOR thallium flux fluorescence. potentiation, less the hit threshold, % at 10 µM. hit rate 68% among 1,200. AID 2287;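 active = fluorescence ratio rising 3 SD or more over the vehicle control mean in both replicates, plus primary screen hit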;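 also: peak minus minimum thallium fluorescence divided by baseline after K/Tl stimulus; 0% = vehicle mean plus 3 SD and 100% = vehicle minus unstimulated blank difference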
Kir2-1 sel: mouse Kir2.1 off-target activity of KCNQ2 potentiators; AID 2345; shares compounds with KCNQ2 enhance; activity over 3SD threshold, % at 10 µM; hit rate 2% among 1,200; HEK293 Kir2.1, FluxOR thallium flux fluorescence;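 active = fluorescence ratio rise of at least 3 SD above the vehicle-control mean, seen in both replicates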;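 also: 0% = vehicle mean plus 3 SD and 100% = vehicle minus no-stimulus blank window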
KCNQ2 W236L MoA: potentiates the retigabine-insensitive rat KCNQ2 W236L mutant channel | shares compounds with KCNQ2 enhance | CHO KCNQ2-W236L, automated patch clamp current | current increase over 3SD of negative controls (%), hits give high values, % at 25 µM | hit rate 10% among 940 | AID 2558;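 active = current increase at least 3 SD of the untreated controls above them in both duplicate recordings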
Starred values were filed as active, the others as inactive; i = inactive; nt = not tested or not shown. Only some compounds are listed: those with a hit (about 1.6% of all), similar ones and a draw of the others.

SMILES	KCNQ2 block	KCNQ2 enhance	Kir21 conf inh	HEK293 ctr	others
CCCCCCCC/C=C\CCCCCCCC(=O)O	i	6.78*	i	i	CHO-K1 Tl ctr=-9.8;KCNQ1 pot spec=32.6*;KCNQ2 pot conf=-13.2;Kir2-1 sel=-30.9
C/C=C(\C)C(=O)N1CCC(C(=O)c2ccccc2)CC1	i	nt	nt	nt
COc1ccccc1C(=O)OCc1c(F)cccc1Cl	i	nt	nt	nt
CC(COc1ccccc1Cc1ccccc1)N1CCCCC1 (configuration not stated)	i	0.23	i	i
O=C(Nc1ccccc1)C1Cc2ccccc2CN1C(=O)c1ccco1 (configuration not stated)	i	nt	nt	nt
CCCCn1c(N)c(N(CC)C(=O)C2=COCCO2)c(=O)[nH]c1=O	i	nt	nt	nt
CCCn1c(SCC(=O)N2CCN(C(C)=O)CC2)nc2sc3c(c2c1=O)CCC3	i	6.09*	i	290.0%*	CHO-K1 Tl ctr=14.6*;KCNQ1 pot spec=-16.5;KCNQ2 pot conf=23.5*;Kir2-1 sel=-40.0;KCNQ2 W236L MoA=i
N/C(=N\OC(=O)CCC1CCCCC1)c1cccc([N+](=O)[O-])c1	i	11.4*	i	i	CHO-K1 Tl ctr=24.5*;KCNQ1 pot spec=-14.6;KCNQ2 pot conf=29.6*;Kir2-1 sel=-38.8;KCNQ2 W236L MoA=i
Cc1ccc2c(Cl)c(C(=O)NC3CC3)sc2c1	i	0.57	nt	nt
O=C(CSc1ccc(Cl)cc1)N1N=CCC1c1ccccc1 (configuration not stated)	i	nt	66.5%*	i
COc1ccccc1CNC(=O)c1sccc1-c1ccccc1	i	nt	74.0%*	i
Cc1nc(C(=O)Nc2cccc(Cl)c2)nn1-c1cc(OC(C)C)c(Cl)cc1Cl	i	nt	nt	nt
CCOc1cc(C)c(C(C)C)cc1S(=O)(=O)N1CC(C)OC(C)C1 (configuration not stated)	i	0.1	nt	nt
Cc1c(/C=C(\C#N)C(=O)NCc2ccccc2)cc(C#N)n1C	i	nt	nt	nt
COc1ccc(N2CC(C(=O)NCc3nnnn3-c3ccc(C)c(C)c3)CC2=O)cc1 (configuration not stated)	i	nt	nt	nt
Cc1ccc(NC(=O)NC(=O)c2cnccc2C(F)(F)F)c(C)c1	i	0.34	nt	nt
CCOc1ccc(N(CC(=O)NC2CCCCC2)C(=O)CNC(=O)c2cccs2)cc1	i	nt	nt	nt
CN1CCN(C2Cc3ccc(F)cc3Sc3cc(F)c(Cl)cc32)CC1 (configuration not stated)	i	nt	nt	nt
CC(OC(=O)c1ccc2c(c1)S(=O)(=O)c1ccccc1C2=O)C(N)=O (configuration not stated)	i	1.08	nt	nt
COc1cc(NC(=O)COc2ccc(C)c(C)c2)ccc1NC(=O)c1ccco1	i	nt	nt	nt
CN(CCOCCOc1ccc2ccccc2c1)Cc1ccccc1	i	nt	17.0%*	i
OCCCNCc1ccc(N(c2ccccc2)c2ccccc2)cc1	i	nt	23.0%*	i
COCCn1c(SCC(=O)Nc2nc(C)c(Cl)cc2Cl)nc2ccccc21	i	0.7	62.5%*	i
CC(NCCC(Cc1ccccc1)c1ccco1)c1ccccc1 (configuration not stated)	i	nt	39.0%*	i
COc1ccc(-c2noc(CCCOc3ccc(Cl)cc3Cl)n2)cc1	i	nt	nt	nt
SMILES	KCNQ2 block	KCNQ2 enhance	Kir21 conf inh	HEK293 ctr	others
Clc1cccc(NCc2nnc(SCc3ccccc3)o2)c1	i	22.3*	i	i	CHO-K1 Tl ctr=46.0*;KCNQ1 pot spec=-20.0;KCNQ2 pot conf=-18.6;Kir2-1 sel=-47.1
COc1ccc(S(=O)(=O)Nc2ccc(S(=O)(=O)Nc3nccs3)cc2)cc1	i	0.01	nt	nt
Cc1ccc2c(C)c(C(=O)NCCN3CCCC(O)C3)oc2c1C (configuration not stated)	i	0.72	nt	nt
CCN(CC1CCCN(CCc2cccc(F)c2)C1)C(=O)c1cc2ccccc2o1 (configuration not stated)	i	nt	nt	nt
O=C1ON=C(c2ccc([N+](=O)[O-])cc2)/C1=C/c1ccccc1O	i	nt	nt	nt
CC(=O)N1CC(C)Sc2ccc(S(=O)(=O)NCc3ccccc3Cl)cc21 (configuration not stated)	i	nt	75.0%*	i
N#Cc1cccc(C#N)c1Oc1ccc(N)cc1	i	nt	nt	nt
COc1ccc(-n2cc(CNCCc3cscn3)c(-c3ccccc3Cl)n2)cc1	i	nt	nt	nt
COc1cc(/C=N/NC(=O)c2c(-c3ccccc3)noc2C)ccc1O	i	nt	nt	nt
Cc1ccc(NC2CCCN(C(=O)CN3C(=O)c4ccccc4C3=O)C2)cc1C (configuration not stated)	i	nt	nt	nt
COc1cccc(CSc2nc(N)cc(N)n2)c1	i	nt	nt	nt
CCOC(=O)c1c(-c2ccccc2)oc2ccc(OCC(O)CN(C)C)cc12 (configuration not stated)	-5.56*	-5.56	i	i
Cc1nc(SCC(=O)Nc2ccccc2Cl)oc1C	i	1.51	nt	nt
CCCN1CCN(C(=O)Cn2nc(CC)n3c(cc4sccc43)c2=O)CC1	i	1.14	nt	nt
CCOC(=O)N1CCN(C(=O)c2cn(C)c3ccc(S(=O)(=O)N(C)C4CCCCC4)cc3c2=O)CC1	i	0.9	nt	nt
N#Cc1nc(Cc2cccc3ccccc23)oc1NCCCn1ccnc1	i	0.19	nt	nt
N#CC(c1ccc(Cl)cc1)c1ccc2c(C(F)(F)F)cc(C(F)(F)F)nc2n1 (configuration not stated)	i	18.3*	i	i	CHO-K1 Tl ctr=-21.8;KCNQ1 pot spec=46.6*;KCNQ2 pot conf=20.7*;Kir2-1 sel=-36.1;KCNQ2 W236L MoA=i
O=C(CSC(=S)N1CCOCC1)Nc1ccc(S(=O)(=O)Nc2ncccn2)cc1	i	0.24	nt	nt
COc1cc(Cl)c(C)cc1NC(=O)CC1CCCC1	i	5.79*	i	i	CHO-K1 Tl ctr=-9.0;KCNQ1 pot spec=-17.8;KCNQ2 pot conf=24.2*;Kir2-1 sel=-31.8;KCNQ2 W236L MoA=i
CCCc1cc(C(=O)Nc2cc(C)ccc2O)no1	i	nt	nt	nt
COc1ccc(-c2nc(C(=O)NCC3CCCO3)cc3c2[nH]c2ccccc23)cc1 (configuration not stated)	i	nt	nt	nt
CC(=O)SCC(=O)N=c1sc2cc(F)ccc2n1C	i	5.89*	i	i	CHO-K1 Tl ctr=-15.8;KCNQ1 pot spec=-5.4;KCNQ2 pot conf=5.6*;Kir2-1 sel=-35.4;KCNQ2 W236L MoA=i
Cc1sc2ncnc(SCC(=O)N3CCN(C(=O)c4ccco4)CC3)c2c1C	i	0.17	nt	nt
Cc1cc(C)n(/N=C/c2cc([N+](=O)[O-])ccc2O)c(=O)c1	i	nt	nt	nt
COc1ccc(C[C@H]2CN3C(=NC[C@H]3Cc3ccccc3)N2CCNC(=O)CCC2CCCCC2)cc1	i	nt	47.0%*	i
COc1ccc(C(=O)c2no[n+]([O-])c2C(=O)c2ccc(OC)cc2)cc1	i	nt	nt	nt
COc1ccccc1N1CCN(C(=O)COc2ccc(Cl)cc2Br)CC1	i	nt	nt	nt
